Reference: PubChem BioAssay (NCI)
Several values for one entry are separate records, joined by “and”; a condition that tells them apart may be missing. Equal entries are not always repeated. This is part of a sample that, as a whole, favours compounds with a hit. Of some 79,000 tested, about 15% had one in any assay. Where a structure was tested more than once in an assay, its records may differ in their call. Activity calls are given as the source filed them. No stated cut-off is given here; in the data, active means growth inhibition above about 70%; inactive means the rest.

How the values were obtained:
[1] = NCI Yeast Anticancer Drug Screen. Data for the rad50 strain (AID 155);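 further: 0% = growth of vehicle-only cultures of the same strain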; details: S. cerevisiae rad50 strain growth inhibition, stronger effect = higher value
Procedure, shortened: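 Vehicle-treated cultures provide the reference for the growth inhibition reported for compound-exposed, repair-deficient yeast.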

[2] = NCI Yeast Anticancer Drug Screen. Data for the mec2-1 strain (AID 157); details: S. cerevisiae mec2-1 strain, stronger effect = higher value
Procedure, shortened: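 Test agents were screened against the mec2-1 yeast strain, with defined DNA repair or cell cycle alteration. Growth was scored as inhibition against vehicle-only controls.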

[3] = NCI Yeast Anticancer Drug Screen. Data for the sgs1 mgt1 strain (AID 161);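 further: 0% = growth of cultures given vehicle only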; details: S. cerevisiae sgs1 mgt1 strain, stronger effect = higher value
Procedure, shortened: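 Inhibition of yeast growth, normalised to vehicle-treated controls, is reported for a strain bearing genetic alterations in DNA damage repair.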

[4] = NCI Yeast Anticancer Drug Screen. Data for the cln2 rad14 strain (AID 165);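 further: 0% = growth equal to vehicle treated cultures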; details: S. cerevisiae cln2 rad14 strain, stronger effect = higher value
Procedure, shortened: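 Growth of compound-exposed yeast (cln2 rad14 genotype) measured and expressed as inhibition relative to vehicle.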

[5] = NCI Yeast Anticancer Drug Screen. Data for the bub3 strain (AID 167); details: S. cerevisiae bub3 mutant strain, stronger effect = higher value
Procedure, shortened: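 Mutant yeast screening strain plus compound; vehicle-treated cultures serve as the 0% inhibition reference.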

[6] = NCI Yeast Anticancer Drug Screen. Data for the mlh1 rad18 strain (AID 175); details: S. cerevisiae mlh1 rad18 strain growth inhibition, stronger effect = higher value
Procedure, shortened: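 In this whole-cell yeast screen, a strain with altered DNA damage repair is challenged with compound, and its growth is measured against matched vehicle-treated controls.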

[7] = NCI Yeast Anticancer Drug Screen. Data for the wt2 strain (AID 169); details: S. cerevisiae wt2 strain growth inhibition, stronger effect = higher value
Procedure, shortened: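 Genetically defined yeast strains from a DNA-repair/cell-cycle panel were used. Compound-exposed yeast growth was measured, and the inhibition was calculated relative to vehicle treatment.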

[8] = at 5.0 µM (retest, dose inferred, filed as 0.5)
[9] = at 50.0 µM (retest, dose inferred, filed as 5.0)

Measured: growth inhibition

CN(CCN1C(=O)c2cccc3cccc(c23)C1=O)CCN1C(=O)c2cccc3cccc(c23)C1=O
active: [1]; [8] 97% | [1]; [9] 96% | [1]; at 50.0 µM 98.5% | [2]; [9] 97% | [2]; at 50.0 µM 98.2% | [3]; [9] 97% | [3]; at 50.0 µM 97.2% | [4]; [9] 90% | [4]; at 50.0 µM 83.6% | [5]; [9] 95% | [5]; at 50.0 µM 96% | [6]; [9] 97% | [6]; at 50.0 µM 98.1%
inactive: [2]; [8] 20% | [3]; [8] 69% | [4]; [8] 15% | [5]; [8] -2% | [6]; [8] 47%

NC(C/[N+]([O-])=N/O)C(=O)O (centres undefined)
inactive: [1]; [8] 18% | [1]; [9] 21% | [1]; at 50.0 µM 40.7% and 47.2% and 57.1% | [2]; [8] 10% | [2]; [9] 13% | [2]; at 50.0 µM 11.1% and 22.1% and 33.5% | [3]; [8] 46% | [3]; [9] 51% | [3]; at 50.0 µM 36.2% and 39.5% and 48.1% | [4]; [8] 37% | [4]; [9] -28% | [4]; at 50.0 µM 5.75% and 1.45% and 18.8% | [5]; [8] 46% | [5]; [9] 4% | [5]; at 50.0 µM -0.3% and 17.1% and 21.9% | [6]; [8] 25% | [6]; [9] 38% | [6]; at 50.0 µM 31.9% and 35.6% and 46.6%

CC1=NC(=Cc2ccc([N+](=O)[O-])cc2)C(=O)N1n1c(-c2ccccc2)nc2ccccc2c1=O
active: [4]; at 50.0 µM 77%
inactive: [1]; [8] 3% | [1]; [9] 1% | [1]; at 50.0 µM 48.9% | [2]; [8] -13% | [2]; [9] 0% | [2]; at 50.0 µM 63.8% | [4]; [8] 13% | [4]; [9] 11% | [5]; [8] -15% | [5]; [9] -2% | [5]; at 50.0 µM 68% | [6]; [8] 11% | [6]; [9] 1% | [6]; at 50.0 µM 62.8%

O=C1C=CC(=O)c2c1ccc1c3ccccc3n(Cc3ccccc3)c21
active: [1]; [9] 84% | [1]; at 50.0 µM 73% | [2]; [9] 90% | [2]; at 50.0 µM 71.2% | [5]; [9] 92% | [5]; at 50.0 µM 76% | [6]; [9] 90%
inactive: [1]; [8] 27% | [2]; [8] 38% | [4]; [8] 19% | [4]; [9] 49% | [4]; at 50.0 µM 38% | [5]; [8] 52% | [6]; [8] 47% | [6]; at 50.0 µM 25.1%

O=C(/C(=C\c1ccc(Cl)c(Cl)c1)c1ccccc1)c1ccc(O)cc1
inactive: [1]; [8] 51% | [2]; [8] 39% | [3]; [8] 48% | [4]; [8] 42% | [5]; [8] 43% | [6]; [8] 54%
active: [1]; [9] 91% | [1]; at 50.0 µM 94% | [2]; [9] 95% | [2]; at 50.0 µM 93.9% | [3]; [9] 93% | [3]; at 50.0 µM 94.1% | [4]; [9] 93% | [4]; at 50.0 µM 92.2% | [5]; [9] 94% | [5]; at 50.0 µM 91.8% | [6]; [9] 92% | [6]; at 50.0 µM 93.2%

CC(=O)NC1CCC(C2CCCCC2)CC1C1CCCCC1 (centres undefined)
active: [1]; [9] 85% | [1]; at 50.0 µM 93.6% | [2]; [9] 87% | [2]; at 50.0 µM 95.7% | [3]; [9] 93% | [3]; at 50.0 µM 90.7% | [4]; [9] 82% | [4]; at 50.0 µM 89.7% | [5]; [9] 86% | [5]; at 50.0 µM 95% | [6]; [9] 86% | [6]; at 50.0 µM 92%
inactive: [1]; [8] -2% | [2]; [8] -1% | [3]; [8] 4% | [4]; [8] 1% | [5]; [8] 3% | [6]; [8] -1%

O=c1c(Cl)c(Cl)cnn1-c1ccccc1
inactive: [1]; [8] 33% | [1]; [9] 58% | [1]; at 50.0 µM 30.9% and 6.8% | [3]; [8] -6% | [3]; [9] 14% | [3]; at 50.0 µM 35.7% and -2.25% | [4]; [8] 17% | [4]; [9] 19% | [4]; at 50.0 µM 28.1% and 13.8% | [5]; [8] 10% | [5]; [9] 21% | [5]; at 50.0 µM 23.9% and -9.2% | [6]; [8] 8% | [6]; [9] 26%
72.6% (active) and -13.8% (inactive): [6]; at 50.0 µM

C=CCCC(=O)O
inactive: [1]; [8] 6% | [1]; [9] 7% | [1]; at 50.0 µM 1.25% and 2.45% | [2]; [8] 7% | [2]; [9] 2% | [2]; at 50.0 µM -2.15% and -0.6% | [3]; [8] 5% | [3]; [9] 3% | [3]; at 50.0 µM -11.3% and 4.3% | [4]; [8] 4% | [4]; [9] 4% | [4]; at 50.0 µM 54.4% and 5.75% | [5]; [8] 4% | [5]; [9] 1% | [5]; at 50.0 µM 64.5% and 9.55% | [6]; [8] 0% | [6]; [9] 2% | [6]; at 50.0 µM -40.5% and 0.95%

CC(=O)OCC1OC(n2c(=S)n(-c3ccccc3)c(=O)c3ccccc32)C(OC(C)=O)C(OC(C)=O)C1OC(C)=O (centres undefined)
inactive: [1]; [8] 27% | [1]; [9] 27% | [1]; at 50.0 µM 8.65% and -2.35% | [2]; [8] 14% | [2]; [9] 14% | [2]; at 50.0 µM -27.1% and 5.4% | [3]; [8] 11% | [3]; [9] 11% | [3]; at 50.0 µM 6.3% and -28.1% | [4]; [8] 17% | [4]; [9] 17% | [4]; at 50.0 µM 9.15% and -3.95% | [5]; [8] 6% | [5]; [9] 6% | [5]; at 50.0 µM 58.9% and -30.1% | [6]; [8] 7% | [6]; [9] 7% | [6]; at 50.0 µM 12.2% and -0.5%

Oc1ccccc1C=Nc1ccccc1N=Cc1ccccc1O
68% (inactive) and 96% (active): [1]; [9]
inactive: [1]; [8] -16% and -2% | [2]; [8] -34% and -4% | [4]; [8] 7% and -12% | [4]; at 50.0 µM 59.5% and 8.6% | [5]; [8] 14% and -3% | [6]; [8] -17% and -4%
52% (inactive) and 86% (active): [5]; [9]
67% (inactive) and 87.2% (active): [5]; at 50.0 µM
active: [1]; at 50.0 µM 85% and 81.4% | [2]; [9] 98% and 85% | [2]; at 50.0 µM 78.9% and 89% | [6]; [9] 98% and 97% | [6]; at 50.0 µM 76.3% and 93%
39% (inactive) and 95% (active): [4]; [9]

CCOc1ccc(NC(=O)/C(=C\c2ccc(C)cc2)C(C)=O)cc1
inactive: [1]; [8] -17% | [1]; [9] -1% | [1]; at 50.0 µM -32% and 8.1% | [2]; [8] -2% | [2]; [9] -3% | [2]; at 50.0 µM -2.3% and -25.1% | [3]; [8] 9% | [3]; [9] -4% | [3]; at 50.0 µM 2.9% and 3.65% | [4]; [8] -6% | [4]; [9] 5% | [4]; at 50.0 µM -24.8% and -8.15% | [5]; [8] -3% | [5]; [9] -5% | [5]; at 50.0 µM -2.4% and -19.2% | [6]; [8] -3% | [6]; [9] -5% | [6]; at 50.0 µM 6% and 0.5%

CC1(C)OC2C(O)C(O)C3OC(C)(C)OC3C2O1 (centres undefined)
74.1% (active) and -2.4% (inactive): [4]; at 50.0 µM
inactive: [1]; [8] -20% | [1]; [9] 6% | [1]; at 50.0 µM 6% and 7.9% | [2]; [8] -13% | [2]; [9] 2% | [2]; at 50.0 µM 9.35% and -8.1% | [4]; [8] -1% | [4]; [9] 0% | [5]; [8] 2% | [5]; [9] 2% | [5]; at 50.0 µM 61% and 15.4% | [6]; [8] 25% | [6]; [9] 15% | [6]; at 50.0 µM 44% and 9.25%

O=Cc1cc([N+](=O)[O-])ccc1O.[Eu]
active: [1]; at 50.0 µM 81.3% | [3]; [9] 95% | [3]; at 50.0 µM 91.2% | [4]; [9] 97% | [4]; at 50.0 µM 83.2% | [5]; [9] 96% | [5]; at 50.0 µM 85.8% | [7]; at 100.0 µM 98% | [6]; at 50.0 µM 86.2%
inactive: [1]; [8] 28% | [1]; [9] 51% | [3]; [8] -4% | [4]; [8] 18% | [5]; [8] 49% | [7]; at 1.2 µM 6% | [7]; at 3.7 µM 7% | [7]; at 11.0 µM 20% | [7]; at 33.0 µM 36% | [6]; [8] 29% | [6]; [9] 64%

COc1cc2c3c(c1)SCCC(=O)N3CCN2
inactive: [1]; [8] 17% | [1]; [9] 17% | [2]; [8] 4% | [2]; [9] 4% | [4]; [8] -4% | [4]; [9] -4% | [5]; [8] 0% | [5]; [9] 0% | [6]; [8] 14% | [6]; [9] 14% | [6]; at 50.0 µM 45.7%
active: [1]; at 50.0 µM 71.7% | [2]; at 50.0 µM 81.2% | [4]; at 50.0 µM 80.4% | [5]; at 50.0 µM 73.3%

CN(C)CCNC(=O)Cc1cc(O)c2c(c1O)C(=O)c1ccccc1C2=O
active: [1]; at 50.0 µM 75.3% | [3]; at 50.0 µM 81.3% | [6]; at 50.0 µM 82.1%
inactive: [1]; [8] 6% | [1]; [9] 42% | [2]; [8] 6% | [2]; [9] 16% | [2]; at 50.0 µM 23% | [3]; [8] 4% | [3]; [9] 28% | [4]; [8] -7% | [4]; [9] 12% | [4]; at 50.0 µM 54.7% | [5]; [8] 0% | [5]; [9] 16% | [5]; at 50.0 µM 16% | [6]; [8] 4% | [6]; [9] 10%
